Test results reported in paper PMC3218832.

Legend:
Assay in all cases: protein binding microarray; high values mean tight binding
Details in all cases: dsDNA, one strand shown
[1] = target: RELARELA (p65 homodimer) (Homo sapiens, UniProt Q04206 1-307)
[2] = target: p50p50 homodimer (Homo sapiens, UniProt P19838 7-356)
[3] = target: T1, p52p52 homodimer (Homo sapiens, UniProt Q00653 4-332)
T1 sequence: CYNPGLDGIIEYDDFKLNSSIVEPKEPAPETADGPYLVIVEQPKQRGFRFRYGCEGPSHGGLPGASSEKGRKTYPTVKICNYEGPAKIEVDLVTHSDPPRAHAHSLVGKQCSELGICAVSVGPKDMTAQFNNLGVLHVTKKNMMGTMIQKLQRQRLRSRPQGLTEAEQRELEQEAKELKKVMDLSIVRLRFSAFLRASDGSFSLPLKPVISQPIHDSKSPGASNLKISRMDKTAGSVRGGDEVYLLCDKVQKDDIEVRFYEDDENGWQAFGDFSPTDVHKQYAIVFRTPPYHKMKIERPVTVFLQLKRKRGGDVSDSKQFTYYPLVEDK

[4] = target: RELA (p65) subunit of heterodimer;p50 subunit (Homo sapiens;Homo sapiens, UniProt Q04206;P19838 1-307;7-356)
[5] = target: RELA (p65) subunit of heterodimer;p52 subunit (Homo sapiens;Homo sapiens, UniProt Q04206;Q00653 1-307;4-332)
[6] = target: RELB subunit;p50 subunit (Homo sapiens;Homo sapiens, UniProt Q01201;P19838 120-401;7-356)
[7] = target: T2, RELB subunit;p52 subunit (Homo sapiens;Homo sapiens, UniProt Q01201;Q00653 120-401;4-332)
T2 sequence 1: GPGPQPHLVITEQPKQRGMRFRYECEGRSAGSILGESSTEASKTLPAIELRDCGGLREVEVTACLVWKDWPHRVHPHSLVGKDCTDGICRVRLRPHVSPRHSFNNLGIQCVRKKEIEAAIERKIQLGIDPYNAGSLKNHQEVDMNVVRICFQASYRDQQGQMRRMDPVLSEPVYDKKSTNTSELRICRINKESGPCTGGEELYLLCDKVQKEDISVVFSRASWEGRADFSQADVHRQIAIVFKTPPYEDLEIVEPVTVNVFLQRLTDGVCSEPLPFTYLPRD
T2 sequence 2: T1 sequence

[8] = target: C-Rel subunit;p50 subunit (Homo sapiens;Homo sapiens, UniProt Q04864;P19838 1-285;7-356)
[9] = target: T3, C-Rel subunit;p52 subunit (Homo sapiens;Homo sapiens, UniProt Q04864;Q00653 1-285;4-332)
T3 sequence 1: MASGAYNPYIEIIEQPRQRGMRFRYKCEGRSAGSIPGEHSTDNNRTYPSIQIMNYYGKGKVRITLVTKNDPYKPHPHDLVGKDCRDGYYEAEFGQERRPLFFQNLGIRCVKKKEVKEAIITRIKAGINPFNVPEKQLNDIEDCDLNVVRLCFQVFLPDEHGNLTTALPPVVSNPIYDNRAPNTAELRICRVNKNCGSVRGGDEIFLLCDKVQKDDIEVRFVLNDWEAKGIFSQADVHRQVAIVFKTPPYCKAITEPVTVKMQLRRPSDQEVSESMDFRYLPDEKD
T3 sequence 2: T1 sequence

Sequence of RELARELA (p65 homodimer) (Q04206 1-307): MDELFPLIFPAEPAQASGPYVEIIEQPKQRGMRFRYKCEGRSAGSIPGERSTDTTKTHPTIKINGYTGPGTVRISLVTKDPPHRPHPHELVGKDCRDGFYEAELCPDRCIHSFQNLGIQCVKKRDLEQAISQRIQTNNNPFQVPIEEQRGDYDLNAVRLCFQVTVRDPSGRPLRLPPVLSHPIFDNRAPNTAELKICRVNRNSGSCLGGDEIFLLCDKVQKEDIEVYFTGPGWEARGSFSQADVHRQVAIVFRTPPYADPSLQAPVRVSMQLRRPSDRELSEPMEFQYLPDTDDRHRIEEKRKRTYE
Sequence of RELA (p65) subunit of heterodimer;p50 subunit (Q04206 1-307, chain 1 of 2): as the sequence (Q04206 1-307) above
Sequence of RELA (p65) subunit of heterodimer;p50 subunit (P19838 7-356, chain 2 of 2): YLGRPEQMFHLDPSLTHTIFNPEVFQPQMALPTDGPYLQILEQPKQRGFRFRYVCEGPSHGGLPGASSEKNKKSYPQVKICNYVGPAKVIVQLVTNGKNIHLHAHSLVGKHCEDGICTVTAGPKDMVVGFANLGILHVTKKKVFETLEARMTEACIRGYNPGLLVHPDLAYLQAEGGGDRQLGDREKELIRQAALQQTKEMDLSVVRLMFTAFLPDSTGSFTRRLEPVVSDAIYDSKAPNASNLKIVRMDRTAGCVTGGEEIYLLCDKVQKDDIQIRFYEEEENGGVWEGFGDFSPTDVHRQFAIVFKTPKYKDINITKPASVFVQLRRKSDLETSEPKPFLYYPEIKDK
Sequence of p50p50 homodimer (P19838 7-356): as the sequence (P19838 7-356, chain 2 of 2) above

Row | Sequence | binding signal [1] | binding signal [2] | binding signal [3] | binding signal [4] | binding signal [5] | binding signal [6] | binding signal [7] | binding signal [8] | binding signal [9]
1 | AGATTGACCCT | -0.149 z-score | -0.594 z-score | -0.42 z-score | -0.583 z-score | -0.704 z-score | -0.635 z-score | -0.605 z-score | -0.895 z-score | -0.787 z-score
2 | GAGTAATTCCT | 0.42 z-score | -1 z-score | -0.525 z-score | -0.42 z-score | -0.441 z-score | -0.739 z-score | -0.87 z-score | -0.18 z-score | -0.195 z-score
3 | AGAAGCTCCCT | -0.425 z-score | 0.158 z-score | -0.322 z-score | -0.103 z-score | -0.284 z-score | -0.0298 z-score | -0.239 z-score | -0.54 z-score | -0.52 z-score
4 | AGGAGGATCCT | -0.49 z-score | -1.69 z-score | -0.694 z-score | -0.999 z-score | -1.04 z-score | -0.926 z-score | -0.821 z-score | -1.4 z-score | -0.915 z-score
5 | AGGAATGCCCT | 1.19 z-score | -0.455 z-score | -0.376 z-score | -0.147 z-score | -0.196 z-score | -0.674 z-score | -0.494 z-score | -0.208 z-score | 0.0938 z-score
6 | CGAAGTGTCCT | -0.41 z-score | -1.95 z-score | -0.44 z-score | -0.957 z-score | -0.797 z-score | -1.13 z-score | -0.796 z-score | -1.19 z-score | -0.64 z-score
7 | AGATAAGCCCT | -0.464 z-score | -1.05 z-score | -0.697 z-score | -0.764 z-score | -0.927 z-score | -1.1 z-score | -0.798 z-score | -0.985 z-score | -0.712 z-score
8 | AAGTATTCCCT | 0.729 z-score | 0.846 z-score | 0.794 z-score | 0.606 z-score | 0.612 z-score | 0.683 z-score | 0.852 z-score | 0.812 z-score | 0.523 z-score
9 | CAGTGGGTCCT | -0.388 z-score | -1.79 z-score | -0.509 z-score | -1.1 z-score | -0.79 z-score | -0.698 z-score | -0.708 z-score | -1.36 z-score | -1.08 z-score
10 | AGAATGTTCCT | 0.037 z-score | -1.47 z-score | -0.491 z-score | -0.64 z-score | -0.735 z-score | -0.963 z-score | -0.948 z-score | -1.17 z-score | -0.63 z-score
11 | AGGATAGCCCT | -0.44 z-score | -1.05 z-score | -0.582 z-score | -0.78 z-score | -0.902 z-score | -0.841 z-score | -0.772 z-score | -0.982 z-score | -0.688 z-score
12 | GGGGGTGCCCC | 1.45 z-score | 0.814 z-score | 3.15 z-score | 2.21 z-score | 2.88 z-score | 2.52 z-score | 2.27 z-score | 1.67 z-score | 2.5 z-score
13 | GAGGAGCTCCT | -0.566 z-score | -1.81 z-score | -0.78 z-score | -1.13 z-score | -0.927 z-score | -1.05 z-score | -1.06 z-score | -1.73 z-score | -0.927 z-score
14 | AAATGAGTCCT | -0.142 z-score | -1.04 z-score | -0.602 z-score | -0.991 z-score | -0.866 z-score | -0.889 z-score | -0.596 z-score | -1.08 z-score | -0.769 z-score
15 | AGGTAATTCCT | 1.47 z-score | 0.62 z-score | 1.15 z-score | 0.471 z-score | 0.62 z-score | 0.351 z-score | 0.553 z-score | 0.224 z-score | 0.709 z-score
16 | AGAGAGGTCCT | 0.413 z-score | -1.58 z-score | -0.36 z-score | -0.866 z-score | -0.592 z-score | -0.624 z-score | -0.363 z-score | -1.31 z-score | -0.537 z-score
17 | AAATACACCCC | -0.0111 z-score | 0.252 z-score | 0.0531 z-score | 0.224 z-score | 0.204 z-score | 0.209 z-score | 0.566 z-score | 0.342 z-score | 0.187 z-score
18 | CGGAAGCTCCT | -0.12 z-score | -1.95 z-score | -0.752 z-score | -1.05 z-score | -1.08 z-score | -1.17 z-score | -1.2 z-score | -1.46 z-score | -0.785 z-score
19 | GGATGACTCCC | -0.304 z-score | -0.794 z-score | -0.473 z-score | -0.49 z-score | -0.701 z-score | -0.618 z-score | -0.826 z-score | -0.932 z-score | -0.692 z-score
20 | AAAATAGTCCT | -0.023 z-score | -0.728 z-score | -0.497 z-score | -0.709 z-score | -0.767 z-score | -0.806 z-score | -0.856 z-score | -0.761 z-score | -0.606 z-score
21 | CAAATCTCCCT | 0.0987 z-score | 1.24 z-score | 0.832 z-score | 1.06 z-score | 1.05 z-score | 1.35 z-score | 1.4 z-score | 0.664 z-score | 1.06 z-score
22 | CAATGTCTCCC | -0.338 z-score | -0.647 z-score | -0.276 z-score | -0.405 z-score | -0.499 z-score | -0.294 z-score | -0.275 z-score | -0.53 z-score | -0.561 z-score
23 | GGAGAAACCCT | 0.379 z-score | -0.144 z-score | 0.127 z-score | 0.478 z-score | 0.623 z-score | -0.35 z-score | 0.176 z-score | 0.255 z-score | 0.637 z-score
24 | CGATAGCTCCT | -0.609 z-score | -1.63 z-score | -0.796 z-score | -1.07 z-score | -1.04 z-score | -1.34 z-score | -1 z-score | -1.65 z-score | -1.09 z-score
25 | GAAGACCTCCT | -0.649 z-score | -2.61 z-score | -0.857 z-score | -0.905 z-score | -0.909 z-score | -1.23 z-score | -0.869 z-score | -1.61 z-score | -0.944 z-score
26 | AGATTCGCCCC | 0.366 z-score | 0.156 z-score | 0.127 z-score | 0.288 z-score | 0.219 z-score | 0.292 z-score | 0.48 z-score | 0.611 z-score | -0.0556 z-score
27 | AAGATTTCCCC | 2.26 z-score | 1.48 z-score | 2.39 z-score | 2.11 z-score | 2 z-score | 2.3 z-score | 2.17 z-score | 1.73 z-score | 2.03 z-score
28 | CAGTGAGTCCC | 0.14 z-score | 0.525 z-score | 0.308 z-score | 0.411 z-score | 0.115 z-score | 0.511 z-score | 0.164 z-score | 0.393 z-score | 0 z-score
29 | GAAGTGCTCCT | -0.661 z-score | -1.67 z-score | -0.792 z-score | -0.918 z-score | -1.01 z-score | -1.33 z-score | -1.22 z-score | -1.67 z-score | -1 z-score
30 | CAAAGTTTCCT | 0.729 z-score | -0.548 z-score | -0.572 z-score | -0.313 z-score | -0.494 z-score | -0.737 z-score | -0.489 z-score | -0.0288 z-score | -0.21 z-score
